# PubChem BioAssay (NCI)
# Values joined by “and” are separate entries in the source; they are usually repeats but may differ in a detail not shown here. Identical values can stand only once. The panel holds about 83,000 compounds, 20% with a hit somewhere; the sample as a whole holds those more often.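 Method: cells in 96-well plates; compound added at one concentration; 48 h incubation; percent growth measured; values under 10 scored active.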 Active and inactive are the calls of the source.
# Tested on: OVCAR-3 ovarian
# Assay: NCI-60 one-dose screen, 48 h (100 = growth as untreated, 0 = no growth, -100 = all killed)
# Conditions: 1 µM
# Method: Growth inhibition of the OVCAR-3 human tumor cell line is measured as a screen for anti-cancer activity. Cells are grown in 96 well plates and exposed to the test compound for 48 hours. Compounds are tested at a single concentration, which is 10^-5 M for most compounds. The reported endpoint is percent growth (GI% or GIPRCNT), where numbers from 0 - 100% represent growth inhibition, and numbers from -100% - 0 represent cell death. For example, a value of 40 represents 60% growth inhibition. A value of 0 means no net growth occurred over the course of the experiment. A value of -40 indicates 40% of cells at the beginning of the experiment died by the end of the experiment. A value of -100 means all cells are dead at the end of the experiment.
# NCI-60 Human Tumor Cell Lines Screen was performed using the standard one-dose NCI protocol, which is described in more detail at https://dtp.cancer.gov/discovery_development/nci-60/default.htm.
# Compounds with GIPRCNT values below 10 were considered active. Activity score was based on GIPRCNT using the following formula: […]
# Score is 0 for GIPRCNT values of 100 or above, 50 for GIPRCNT values of 0, and 100 for GIPRCNT values of -100.
row,Structure (SMILES),growth
1,CC/C(=C(/c1ccc(O)cc1)c1ccc(OCCN(C)C(=O)COCCOCCNC(=O)c2ccc3c(c2)CN([C@@H]2CCC(=O)NC2=O)C3=O)cc1)c1ccccc1,99.1% (inactive)
2,CC/C(=C(/c1ccc(O)cc1)c1ccc(OCCN(C)C(=O)COCCOCCNC(=O)Cc2ccc3c(c2)CN([C@@H]2CCC(=O)NC2=O)C3=O)cc1)c1ccccc1,95.6% (inactive)
3,CC/C(=C(\c1ccc(O)cc1)c1ccc(OCCNC)cc1)c1ccccc1,115% (inactive)

# Same assay, conditions: 10 µM
row,Structure (SMILES),growth
1,CC/C(=C(/c1ccc(O)cc1)c1ccc(OCCN(C)C(=O)COCCOCCNC(=O)c2ccc3c(c2)CN([C@@H]2CCC(=O)NC2=O)C3=O)cc1)c1ccccc1,95.8% (inactive)
2,CC/C(=C(/c1ccc(O)cc1)c1ccc(OCCN(C)C(=O)COCCOCCNC(=O)Cc2ccc3c(c2)CN([C@@H]2CCC(=O)NC2=O)C3=O)cc1)c1ccccc1,61.3% (inactive)
3,CC/C(=C(\c1ccc(O)cc1)c1ccc(OCCNC)cc1)c1ccccc1,85.4% (inactive)

# Same assay, conditions: 10 µM unless noted
row,Structure (SMILES),growth
1,COc1ccc2[nH]c(O)c(N=Nc3nc(-c4ccc(C#N)cc4)cs3)c2c1,8.62% (active)
2,CN1CCN(C(=O)CCN(C(=O)Oc2cc3c(c4ccccc24)[C@H](CCl)CN3C(=O)c2cc3cc(OCCCN4CCC4)ccc3[nH]2)[C@H]2CCSSC2)CC1,-71.7% (active)
3,Cc1ccc(Cl)cc1NC(=O)N/C(N)=N/c1nc2ccccc2s1,-67.7% (active)
4,CC(=O)C[n+]1cccc2c3ccccc3ccc21,70% (inactive)
5,COc1ccc2c(c1)c(-c1cc(N)n3nc(-c4c[nH]c5ccccc45)cc3n1)cn2C,-71.1% (active)
6,CS(=O)(=O)c1ccc(-n2nc(C(=O)NCc3ccccc3)cc2-c2ccc(Cl)cc2)cc1,99.7% (inactive)
7,COc1ccccc1NC(=O)c1ccc(NC(=O)CCl)s1,1.97% (active)
8,CC(C)(C)C(=O)C1CC(C#N)=C2C=Cc3c(ccc4ccccc34)N21 (stereo not given),96.3% (inactive)
9,COc1cc(C2CC(c3ccc(S(=O)(=O)NCCNc4nc(N(C)C)nc(N5CCOCC5)n4)cc3)=Nc3c(N)nc(N)nc3N2)cc(OC)c1OC (stereo not given),105% (inactive)
10,COc1ccc(-c2nc3ccccc3n2CC(=O)N=Nc2c(O)[nH]c3ccc(OC)cc23)cc1,35.5% (inactive)
11,O=C(NNC(=O)c1ccc(OCc2nc3ccc(Cl)cc3[nH]2)cc1)Nc1ccc(Cl)c(C(F)(F)F)c1,51.8% (inactive)
12,NC(=O)c1ccc(-c2ccc3ncnc(N4CCc5cc(F)c(Cl)cc54)c3c2)cn1,64.8% (inactive)
13,COC(=O)c1cc(C(=O)C(C)(C)C)n2c3ccccc3c3ccccc3c12,110% (inactive)
14,COc1cc(CNC(=O)C[C@H](C)CCC=C(C)C)ccc1OCc1cn(-c2ccccc2Cl)nn1,83.6% (inactive)
15,COc1cc(C2CC(c3ccc(F)cc3)=Nc3c(N)nc(N)nc3N2)ccc1Oc1nc(Nc2ccc(F)cc2)nc(N(C)C)n1 (stereo not given),71.6% (inactive)
16,CCOC(=O)/C(F)=C/C1CC1C1CCN(C(=O)OC(C)(C)C)CC1 (stereo not given),111% (inactive)
17,CN(C)c1nc(NCCNS(=O)(=O)c2ccc(C(=O)/C=C/c3ccc(Cl)cc3)cc2)nc(N2CCOCC2)n1,-9.86% (active)

row,Structure (SMILES),growth
1,NNc1ncnc2sc3c(c12)CCN(Cc1ccccc1)C3,13.4% (inactive)
2,O=C(Nc1nc2ccccc2s1)Nc1ccccc1Cl,111% (inactive)
3,Cc1cn(-c2cc(NC(=O)c3ccc(C)c(-n4cc(-c5cnc6cccnn56)nn4)c3)cc(C(F)(F)F)c2)cn1,124% (inactive)
4,Nc1cccc(-n2c(COc3ccc(I)cc3)nc3ccccc32)c1,87.7% (inactive) and 83.2% (inactive)
5,CCOC(=O)/C(F)=C/C1CC1CCc1ccc(OCC)cc1 (stereo not given),103% (inactive)
6,Cc1ccc(Nc2nnc(-c3c[nH]c4ccccc34)o2)c(C)c1,12.3% (inactive)
7,COC(=O)c1cccc(Oc2ccc(NC(=O)Nc3cc(C(F)(F)F)ccc3F)cc2)c1,78.5% (inactive)
8,COc1ccc(-c2cc(C)nc3[nH]c(=O)sc23)cc1,67.1% (inactive)
9,COc1cc2cc(C(=O)N3C[C@@H](CCl)c4c3cc(OC(=O)N(C)CCSSCCN3CCOCC3)c3ccccc43)[nH]c2c(OC)c1OC,-1.85% (active)
10,Cc1nn(-c2ccccc2)c2nc(C)n(C(=O)N/N=C/c3ccccc3)c(=O)c12,118% (inactive)
11,O=C(O)CC1S/C(=N/N=C/c2nc3ccccc3s2)NC1=O (stereo not given),88.4% (inactive)
12,CN(C(=O)CN1C(=O)/C(=C/c2ccco2)SC1=S)C1CCS(=O)(=O)C1 (stereo not given),99.9% (inactive)
13,O=CNc1cccc(-n2cnc3cc(-c4ccc(O)cc4)ccc32)c1,26.8% (inactive)
14,O=S(=O)(c1nc(-c2ccc(Br)cc2)oc1-c1ccc(Cl)cc1)N1CCCC(O)C1 (stereo not given),63.1% (inactive)
15,C/C(=N\Nc1ccc(C(=O)O)cc1)c1cnn(-c2cc(=O)[nH]c3ccc(C)cc23)c1C,98.9% (inactive)
16,CC(C)C[C@H](NC(=O)[C@@H]1CCCCCCCCCCC(=O)N[C@@H](CC(=O)N2CCC[C@@H]2C2CCCC2)C(=O)N1)B(O)O,-46.5% (active)
17,O=C(CSc1nnc(-c2ccc(-c3nc4ccc(Cl)cc4[nH]3)cc2)o1)Nc1ccc(Cl)cc1,5.34% (active)
